Assay [1] deals with Saccharomyces cerevisiae BY4741 SeMeCo community. Nature of the assay: z-score of prototroph abundance vs DMSO median; higher = larger share of this subpopulation than in DMSO controls. The note with it: 10 µM; 24 h; SM minimal medium; subpopulation (auxotrophy): Prototroph. The essentials:
(§1)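 A community of Saccharomyces cerevisiae BY4741 was built from four plasmids that each restored one auxotrophy and encoded a distinct fluorescent protein. Pre-grown overnight to OD600 1.0 and diluted to 0.3, it was dispensed at 70 µl into 384-well plates acoustically predosed with library drugs for a final 10 µM, and grown 24 h in minimal SM medium. Cells were then paraformaldehyde-fixed and imaged by automated confocal microscopy. Thresholds and autofluorescence correction came from single-auxotroph fluorescent strains, and each subpopulation's abundance was scored as a z-score relative to the vehicle-well median.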

For assay [2] the test system is unchanged. In words: z-score of subpopulation abundance vs DMSO median, subpopulation auxotrophic for M; higher = larger share of this subpopulation than in DMSO controls. Particulars: 10 µM; 24 h; SM minimal medium; subpopulation (auxotrophy): M. The method, boiled down: as §1
Assay [3] has the same test system. Nature of the assay: z-score of subpopulation abundance vs DMSO median, subpopulation auxotrophic for L; higher = larger share of this subpopulation than in DMSO controls. Particulars: 10 µM; 24 h; SM minimal medium; subpopulation (auxotrophy): L. The method, boiled down: as §1
Assay [4] shares this test system. Nature of the assay: z-score of subpopulation abundance vs DMSO median, subpopulation auxotrophic for U; higher = larger share of this subpopulation than in DMSO controls. Particulars: 10 µM; 24 h; SM minimal medium; subpopulation (auxotrophy): U. The method, boiled down:
as §1

The test system is the same in assay [5]. In words: z-score of subpopulation abundance vs DMSO median, subpopulation auxotrophic for H; higher = larger share of this subpopulation than in DMSO controls. Particulars: 10 µM; 24 h; SM minimal medium; subpopulation (auxotrophy): H. The method, boiled down:
as §1

The test system is the same in assay [6]. In words: z-score of subpopulation abundance vs DMSO median, subpopulation auxotrophic for LU; higher = larger share of this subpopulation than in DMSO controls. Particulars: 10 µM; 24 h; SM minimal medium; subpopulation (auxotrophy): LU. The essentials: as §1
Assay [7] shares this test system. Nature of the assay: z-score of subpopulation abundance vs DMSO median, subpopulation auxotrophic for HM; higher = larger share of this subpopulation than in DMSO controls. Particulars: 10 µM; 24 h; SM minimal medium; subpopulation (auxotrophy): HM. The essentials:
as §1

Assay [8] shares this test system. Nature of the assay: z-score of subpopulation abundance vs DMSO median, subpopulation auxotrophic for HU; higher = larger share of this subpopulation than in DMSO controls. The note with it: 10 µM; 24 h; SM minimal medium; subpopulation (auxotrophy): HU. The essentials: as §1
Assay [9] shares this test system. Nature of the assay: z-score of subpopulation abundance vs DMSO median, subpopulation auxotrophic for HL; higher = larger share of this subpopulation than in DMSO controls. The note with it: 10 µM; 24 h; SM minimal medium; subpopulation (auxotrophy): HL. The method, boiled down: as §1
The test system is the same in assay [10]. Nature of the assay: z-score of subpopulation abundance vs DMSO median, subpopulation auxotrophic for HLU; higher = larger share of this subpopulation than in DMSO controls. The note with it: 10 µM; 24 h; SM minimal medium; subpopulation (auxotrophy): HLU. The method, boiled down: as §1
For assay [11] the test system is unchanged. Nature of the assay: z-score of subpopulation abundance vs DMSO median, subpopulation auxotrophic for HUM; higher = larger share of this subpopulation than in DMSO controls. The note with it: 10 µM; 24 h; SM minimal medium; subpopulation (auxotrophy): HUM. The essentials:
as §1

Assay [12] shares this test system. In words: z-score of subpopulation abundance vs DMSO median, subpopulation auxotrophic for LUM; higher = larger share of this subpopulation than in DMSO controls. Particulars: 10 µM; 24 h; SM minimal medium; subpopulation (auxotrophy): LUM. The essentials: as §1
Assay [13] shares this test system. In words: z-score of subpopulation abundance vs DMSO median, subpopulation auxotrophic for HLUM; higher = larger share of this subpopulation than in DMSO controls. The note with it: 10 µM; 24 h; SM minimal medium; subpopulation (auxotrophy): HLUM. The method, boiled down: as §1
For assay [14] the test system is unchanged. Nature of the assay: z-score of subpopulation abundance vs DMSO median, subpopulation auxotrophic for LM; higher = larger share of this subpopulation than in DMSO controls. The note with it: 10 µM; 24 h; SM minimal medium; subpopulation (auxotrophy): LM. The essentials: as §1
Assay [15] has the same test system. In words: z-score of subpopulation abundance vs DMSO median, subpopulation auxotrophic for UM; higher = larger share of this subpopulation than in DMSO controls. Particulars: 10 µM; 24 h; SM minimal medium; subpopulation (auxotrophy): UM. The method, boiled down:
as §1

The test system is the same in assay [16]. Nature of the assay: mean cell size (pixel area) (pixels); higher = larger cells. Particulars: 10 µM; 24 h; SM minimal medium. The method, boiled down: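 A four-plasmid fluorescent Saccharomyces cerevisiae BY4741 community was tested; each plasmid complements one auxotrophy and carries a fluorescent marker. An overnight preculture at OD600 = 1.0 was diluted to OD600 = 0.3, and 70 µl was added to 384-well plates acoustically predosed with drug (final 10 µM) in SM medium for 24 h. Cells were fixed with paraformaldehyde and imaged by automated confocal microscopy, with analysis in Harmony. Mean cell pixel area per well is averaged over 3 replicates. Same SeMeCo high-content imaging drug screen: Selleck FDA-approved drugs at 10 µM, 24 h in SM medium, 384-well plates, 3 replicates.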

Assay [17] shares this test system. In words: z-score of subpopulation abundance vs DMSO median, subpopulation auxotrophic for HLM; higher = larger share of this subpopulation than in DMSO controls. The note with it: 10 µM; 24 h; SM minimal medium; subpopulation (auxotrophy): HLM. The method, boiled down:
as §1

Where a name gives a salt, the structure may show the parent alone. ± gives the standard deviation of the averaged measurements.

For `Cc1cccc(C#Cc2ccccc2)n1`, in [1], the “z-score of prototroph abundance” value was 0.53. For the same molecule, the “z-score of subpopulation abundance” value in assay [2] was -0.25; in [3], 0.06; in assay [4], 0.22; in assay [5] it was 0.06; in assay [6], 0.12; in assay [7], -0.61. For the same molecule, the “z-score of subpopulation abundance” value in assay [8] was -0.18; in [9] it was -0.06; in [10] it was -0.17; in assay [11], -0.32; in [12] it was -0.34; in assay [13], -0.82.
Regarding `CC1(C)S[C@@H]2[C@H](NC(=O)Cc3ccccc3)C(=O)N2[C@H]1C(=O)O` [Penicillin G Sodium], the “z-score of prototroph abundance” value in assay [1] was 0.77. For the same molecule, the “z-score of subpopulation abundance” value in assay [2] was -0.8; in [3] it was -0.1; in [5] it was -0.3; in [6] it was 0.16; in assay [14] it was -0.29; in assay [15], -0.23. Moreover, the “z-score of subpopulation abundance” value in assay [9] is -0.32; in assay [10], -0.18; in assay [11], -0.66; in assay [12], -0.52; in [13], 1.41.
In turn, `O=C(NCCO[N+](=O)[O-])c1cccnc1` [Nicorandil] had a mean cell size in assay [16] of 12.4 ± 0.13. For the same molecule, the “z-score of prototroph abundance” value in assay [1] turned out to be 0.69. Moreover, the “z-score of subpopulation abundance” value is -0.48 in assay [2]; 0.07 in [3]; -0.31 in [4]; -0.28 in [5]; 0.21 in assay [6]; -0.61 in assay [7]. For the same molecule, the “z-score of subpopulation abundance” value is -0.39 in assay [8]; -0.61 in [15]; 0.08 in [10]; -0.48 in [11]; -0.44 in [12]; -0.37 in assay [13].
`O=c1[nH]cc(F)c(=O)[nH]1` [Fluorouracil (5-Fluoracil, 5-FU)] came in with a mean cell size in assay [16] of 13.9 ± 0.2. Moreover, the “z-score of prototroph abundance” value in [1] is -10.5. Also, the “z-score of subpopulation abundance” value in [2] was -2.62; in assay [3], -0.27; in assay [4], 0.26; in assay [5], 13.4; in assay [6] it was 0.59; in assay [7], 18.4. Further, the “z-score of subpopulation abundance” value in [8] is 8.79; in assay [15], 2.82; in assay [9] it was 6.71; in assay [10], 10.4; in assay [11] it was 12.3; in assay [12], 3.63. For the same molecule, the “z-score of subpopulation abundance” value in [13] is 22.5.
In the case of `O=c1ccc2ccc(OCCCCN3CCN(c4cccc5sccc45)CC3)cc2[nH]1` [Brexpiprazole], the mean cell size in assay [16] was 12.35 ± 0.092. The “z-score of prototroph abundance” value in [1] is -0.62. For the same molecule, the “z-score of subpopulation abundance” value turned out to be 0.05 in [2]; 0.33 in assay [3]; 0.84 in assay [4]; 0.96 in [5]; 0.27 in [6]; 0.35 in [14]. Besides, the “z-score of subpopulation abundance” value in assay [7] is 0.35; in [15], 1.41; in [9], -0.02; in assay [10], -0.45; in assay [11], 0.25; in [12] it was 1.05. Also, the “z-score of subpopulation abundance” value in assay [13] was -0.98.
For `CN1C2CCCC1CC(NC(=O)c1nn(C)c3ccccc13)C2` (stereo not given) [Granisetron HCl], the mean cell size in assay [16] came out at 11.8 ± 0.16. Moreover, the “z-score of prototroph abundance” value in assay [1] is -0.01. Further, the “z-score of subpopulation abundance” value is -0.02 in [2]; -1.1 in [4]; 1.08 in [5]; -0.06 in assay [6]; 0.45 in assay [14]; 0.45 in assay [7]. The “z-score of subpopulation abundance” value is -0.52 in assay [8]; -0.36 in assay [15]; 0.42 in [9]; 0.66 in assay [10]; -0.26 in [17]; 0.03 in assay [11]. For the same molecule, the “z-score of subpopulation abundance” value was 0.06 in assay [12] and -0.37 in assay [13].
In [16], `Oc1ccc(C2CNCCc3c2cc(O)c(O)c3Cl)cc1` (stereo not given) [Fenoldopam mesylate] returned a mean cell size of 12.9 ± 0.26. In addition, in assay [1], the “z-score of prototroph abundance” value stood at 0.87. Moreover, the “z-score of subpopulation abundance” value is 1.31 in [2]; -1.59 in assay [3]; -1.92 in assay [4]; 0.06 in assay [5]; -1.75 in assay [6]; 2.31 in assay [14]. Also, the “z-score of subpopulation abundance” value in [8] is -0.06; in [15], -1.9; in assay [9] it was 0.16; in [10], -0.29; in [11], -0.92; in assay [12], -1.22. In addition, the “z-score of subpopulation abundance” value in [13] was 1.24.
